Reference: PubChem BioAssay (EPA / NIEHS)
Several values for one entry are separate records, joined by “and”; a condition that tells them apart may be missing. Equal entries are not always repeated. Activity calls are given as the source filed them. The calls were made as follows: active = hit-call score of the fitted dose curve at least 0.9, where 1 is the maximum; inactive = score below 0.9.

What was measured:
[1] = read-out: Interleukin-8 (IL8), CXCL8 (gene 3576); assay: BSK_3C_IL8: BioMAP Diversity Plus: 3C Assay for Interleukin-8 (IL8) Biomarker Activity (AID 2283020); conditions: primary human endothelial cells (HUVEC); actives raise or lower the signal
Procedure, shortened: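 Primary human umbilical vein endothelial cells were dosed for 24 h. IL-8 was quantified by ELISA and fitted bidirectionally against DMSO. Cytotoxicity was assessed in parallel cultures by SRB staining at 560 nm.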

[2] = read-out: Monokine induced gamma interferon (MIG), CXCL9 (gene 4283); assay: BSK_3C_MIG: BioMAP Diversity Plus: 3C Assay for Monokine induced gamma interferon (MIG) Biomarker Activity (AID 2283021); conditions: primary human endothelial cells (HUVEC); actives raise or lower the signal;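 as to AC50: MIG protein level measured by immunoassay in the treated endothelial cultures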
Procedure, shortened: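 HUVEC primary endothelial cultures dosed with chemical; MIG quantified by ELISA at 24 h. Data fitted bidirectionally against DMSO control, with parallel SRB total-protein staining for cytotoxicity.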

[3] = BSK_3C_SRB: Viability Assessment in the BioMAP Diversity Plus: 3C Assay (AID 2283023); conditions: primary human endothelial cells (HUVEC);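 also: fitted both ways against DMSO so a hit may be signal rise or drop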
Procedure, shortened: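 Human umbilical vein endothelial cells in the 3C system, treated 24 h. Total protein measured by 0.1% sulforhodamine B staining after 10% TCA fixation, read at 560 nm; bidirectional fit versus DMSO.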

[4] = read-out: Matrix Metallopeptidase 1 (MMP1), MMP1 (gene 4312); assay: BSK_BE3C_MMP1: BioMAP Diversity Plus: BE3C Assay for Matrix Metallopeptidase 1 (MMP1) Biomarker Activity (AID 2283024); conditions: primary human bronchial epithelial cells; actives raise or lower the signal
Procedure, shortened: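 Human primary bronchial epithelial cells (BE3C system) dosed for 24 h; MMP-1 quantified by ELISA. Bidirectional fit against DMSO; cytotoxicity tracked in parallel cultures by SRB total-protein staining.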

[5] = read-out: Pselectin, SELP (gene 6403); assay: BSK_4H_Pselectin: BioMAP Diversity Plus: 4H Assay for Pselectin Biomarker Activity (AID 2283026); conditions: primary human endothelial cells (HUVEC); actives raise or lower the signal
Procedure, shortened: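 Primary human umbilical vein endothelial cells were treated 24 h, and cell-surface P-selectin was then quantified by ELISA. Bidirectional fit versus DMSO; cytotoxicity checked in parallel cultures by SRB total-protein staining.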

[6] = BSK_4H_SRB: Viability Assessment in the BioMAP Diversity Plus: 4H Assay (AID 2283027); conditions: primary human endothelial cells (HUVEC);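 also: cells exposed to compound for 24 h before staining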;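 as to AC50: curves fitted both ways versus DMSO so AC50 may be loss or gain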
Procedure, shortened: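 Human umbilical vein endothelial cells were dosed with chemical and, after 24 h, fixed with 10% TCA, stained with 0.1% sulforhodamine B, and read at 560 nm to give total protein as a cytotoxicity measure. Bidirectional fitting relative to DMSO control.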

[7] = BSK_BE3C_SRB: Viability Assessment in the BioMAP Diversity Plus: BE3C Assay (AID 2283028); conditions: primary human bronchial epithelial cells;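 as to AC50: fitted both ways so AC50 may mark signal gain or loss versus DMSO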
Procedure, shortened: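 Human bronchial epithelial primary cells in confluent culture, 24 h after chemical dosing; total protein by 0.1% SRB staining after 10% TCA fixation, read at 560 nm. Bidirectional fitting versus DMSO baseline.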

[8] = read-out: Human Leukocyte Antigen - DR isotype (HLADR), HLA-DRA (gene 3122); assay: BSK_BE3C_HLADR: BioMAP Diversity Plus: BE3C Assay for Human Leukocyte Antigen - DR isotype (HLADR) Biomarker Activity (AID 2283032); conditions: primary human bronchial epithelial cells; actives raise or lower the signal
Procedure, shortened: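 Human primary bronchial epithelial cells (BE3C system) exposed to compound for 24 hours; cell-surface HLA-DR measured by ELISA, fitted bidirectionally relative to DMSO. Total protein by SRB in parallel cultures tracked cytotoxicity.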

[9] = read-out: Vascular cell adhesion molecule 1 (VCAM1), VCAM1 (gene 7412); assay: BSK_4H_VCAM1: BioMAP Diversity Plus: 4H Assay for Vascular cell adhesion molecule 1 (VCAM1) Biomarker Activity (AID 2283033); conditions: primary human endothelial cells (HUVEC); actives raise or lower the signal
Procedure, shortened: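 Primary human umbilical vein endothelial cells, 4H stimulation system, treated for 24 h; cell-surface VCAM-1 quantified by ELISA. Bidirectional fitting against DMSO; cytotoxicity tracked by SRB total-protein staining in parallel cultures.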

[10] = read-out: Interferon-gamma inducible Protein 10 (IP10), CXCL10 (gene 3627); assay: BSK_BE3C_IP10: BioMAP Diversity Plus: BE3C Assay for Interferon-gamma inducible Protein 10 (IP10) Biomarker Activity (AID 2283034); conditions: primary human bronchial epithelial cells; actives raise or lower the signal
Procedure, shortened: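 Primary human bronchial epithelial cells, with IP-10 measured by ELISA 24 hours after chemical dosing. Bidirectional fit against DMSO; cytotoxicity checked by SRB total protein staining in parallel cultures.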

[11] = read-out: Monokine induced gamma interferon (MIG), CXCL9 (gene 4283); assay: BSK_BE3C_MIG: BioMAP Diversity Plus: BE3C Assay for Monokine induced gamma interferon (MIG) Biomarker Activity (AID 2283035); conditions: primary human bronchial epithelial cells; actives raise or lower the signal
Procedure, shortened: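 ELISA read-out of MIG in human lung bronchial epithelial primary cultures, 24 h post-dosing. Bidirectional curve fit vs DMSO baseline.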

[12] = read-out: Urokinase-type plasminogen activator receptor (uPAR), PLAUR (gene 5329); assay: BSK_BE3C_uPAR: BioMAP Diversity Plus: BE3C Assay for Urokinase-type plasminogen activator receptor (uPAR) Biomarker Activity (AID 2283039); conditions: primary human bronchial epithelial cells; actives raise or lower the signal
Procedure, shortened: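 Primary human bronchial epithelial cells dosed for 24 h; uPAR quantified by ELISA with bidirectional fitting against DMSO. Overt cytotoxicity assessed in parallel cultures by SRB total-protein staining (0.1% SRB, 560 nm).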

[13] = read-out: Interleukin-6 (IL6), IL6 (gene 3569); assay: BSK_CASM3C_IL6: BioMAP Diversity Plus: CASM3C Assay for Interleukin-6 (IL6) Biomarker Activity for (AID 2283040); conditions: primary human coronary artery smooth muscle cells; actives raise or lower the signal
[14] = read-out: Interleukin-8 (IL8), CXCL8 (gene 3576); assay: BSK_CASM3C_IL8: BioMAP Diversity Plus: CASM3C Assay for Interleukin-8 (IL8) Biomarker Activity (AID 2283042); conditions: primary human coronary artery smooth muscle cells; actives raise or lower the signal;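 also: IL-8 protein level quantified by ELISA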
[15] = read-out: Macrophage colony-stimulating factor (MCSF), CSF1 (gene 1435); assay: BSK_CASM3C_MCSF: BioMAP Diversity Plus: CASM3C Assay for Macrophage colony-stimulating factor (MCSF) Biomarker Activity (AID 2283044); conditions: primary human coronary artery smooth muscle cells; actives raise or lower the signal;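 also: M-CSF protein amount quantified by ELISA after 24 h exposure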
[16] = read-out: Monocyte Chemoattractant Protein-1 (MCP1), CCL2 (gene 6347); assay: BSK_CASM3C_MCP1: BioMAP Diversity Plus: CASM3C Assay for Monocyte Chemoattractant Protein-1 (MCP1) Biomarker Activity (AID 2283046); conditions: primary human coronary artery smooth muscle cells; actives raise or lower the signal;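 also: MCP-1 level quantified by ELISA 24 h after dosing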
[17] = BSK_CASM3C_Proliferation: Cell Proliferation Assessment in the BioMAP Diversity Plus: CASM3C Assay (AID 2283047); conditions: primary human coronary artery smooth muscle cells;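 also: sub-confluent cells exposed 48 h before staining; fitted both ways against DMSO so gain or loss of cell number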
[18] = read-out: Monokine induced gamma interferon (MIG), CXCL9 (gene 4283); assay: BSK_CASM3C_MIG: BioMAP Diversity Plus: CASM3C Assay for Monokine induced gamma interferon (MIG) Biomarker Activity (AID 2283048); conditions: primary human coronary artery smooth muscle cells; actives raise or lower the signal;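 also: MIG protein level measured by ELISA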
[19] = read-out: serum amyloid A (SAA), SAA1 (gene 6288); assay: BSK_CASM3C_SAA: BioMAP Diversity Plus: CASM3C Assay for serum amyloid A (SAA) Biomarker Activity (AID 2283049); conditions: primary human coronary artery smooth muscle cells; actives raise or lower the signal;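 also: SAA protein level quantified by ELISA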
[20] = BSK_CASM3C_SRB: Viability Assessment in the BioMAP Diversity Plus: CASM3C Assay (AID 2283050); conditions: primary human coronary artery smooth muscle cells

Measured: AC50

N#CCCCCC#N
inactive: all assays above

CC(C)COP(=O)(OCC(C)C)OCC(C)C
inactive: all assays above

Oc1ccc(C2(c3ccc(O)cc3)c3ccccc3-c3ccccc32)cc1
inactive: [4]
active: [1] 17.2 µM and 20 µM | [2] 16 µM and 14.8 µM | [3] 6.97 µM and 8.38 µM | [5] 3.01 µM and 5.41 µM | [6] 11.9 µM | [7] 5.04 µM and 5.03 µM | [8] 0.15 µM | [9] 6.91 µM and 7.37 µM | [10] 5.4 µM and 3.97 µM | [11] 5.44 µM and 5.43 µM | [12] 5.37 µM and 5.3 µM | [13] 9.02 µM and 4.73 µM | [14] 27 µM and 24.3 µM | [15] 11.1 µM and 20 µM | [16] 20 µM | [17] 32.4 µM and 32.9 µM | [18] 914 nM and 799 nM | [19] 20 µM | [20] 20 µM

Oc1cc(Cl)ccc1Cl
inactive: all assays above

CC1(C)[C@H](C(=O)O[C@H](C#N)c2cccc(Oc3ccccc3)c2)[C@@H]1C=C(Br)Br
inactive: all assays above

CC(C)(c1cc(Cl)c(O)c(Cl)c1)c1cc(Cl)c(O)c(Cl)c1
inactive: [14]
active: [1] 20 µM | [2] 28.9 µM | [3] 9.54 µM | [4] 9.58 µM | [5] 27.8 µM | [6] 29 µM | [7] 6.38 µM | [8] 9.27 µM | [9] 30.1 µM | [10] 7.58 µM | [11] 7.45 µM | [12] 5.31 µM | [13] 36.4 µM | [15] 20 µM | [16] 32.6 µM | [17] 32.6 µM | [18] 32.9 µM | [19] 32.1 µM | [20] 31.6 µM

C=CC(=O)OCC(CC)CCCC (stereo not given)
active: [1] 20 µM | [9] 0.159 µM | [20] 31.7 µM
inactive: all other assays above
